This note sets out measurements from PubChem BioAssay (NCATS).

SMILES strings stand for the structures. Values joined by “and” are separate entries in the source; they are usually repeats but may differ in a detail not shown here. Equal values may be shown once. Results filed as inconclusive are left out. Some compounds were tested as several samples or in several runs, with calls that do not always agree. Active and inactive are the calls of the source. Calls follow the shape of the dose curve; as a rule, active = well fitted curve in the direction sought with a large enough effect; inconclusive = small, poorly fitted or top-dose-only effect, or another doubt; inactive = no such curve, though single readings can be large; an effect the other way counts as inactive or inconclusive.

In experiment [1] the target is Beta-2 adrenergic receptor (Homo sapiens) (UniProt P07550). Kind of experiment: qHTS validation assay of beta-arrestin-biased ligands of beta2-adrenergic receptor (AID 485366). A digest of the protocol:
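Tango cells (recombinant beta2-AR with recombinant beta-arrestin; recruitment releases tTA driving luciferase) were treated with compounds titrated up to 46 microM for 18 hr at 37 degrees C. Luminescence gave %Activity, and concentration-response curves were curve-classified.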

A short description of experiment [2]: Quantitative high throughput screen for delayed death inhibitors of the malarial parasite plastid, 96 hour incubation (AID 488745). Also: nearly all actives have a fitted effect of over 70% in size. Also: potency is read from the fitted curve at half-maximal effect. The gist of the method:
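P. falciparum carrying an integrated firefly luciferase reporter, grown in erythrocytes (2% hematocrit, 0.1% parasitemia final) in RPMI 1640/0.5% Albumax, was exposed to compound for 96 h (two generations) at 37 C, 5% CO2. Luminescence decrease indicated growth inhibition.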

Experiment [3] can be described thus: Quantitative high throughput screen for delayed death inhibitors of the malarial parasite plastid, 48 hour incubation (AID 488752). Also: nearly all actives have a fitted effect of over 65% in size. Also: potency is read from the fitted curve at half-maximal effect. A digest of the protocol: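 Erythrocytes infected with P. falciparum carrying an integrated firefly luciferase reporter (2% hematocrit, 0.1% parasitemia final) were exposed to compounds in RPMI 1640/0.5% Albumax for 48 h at 37 C, 5% CO2. Growth inhibition was scored as reduced luminescence.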

Experiment [4] deals with Thioredoxin reductase 1, cytoplasmic (Rattus norvegicus) (UniProt O89049). Kind of experiment: qHTS Assay for Substrates of Mammalian Selenoprotein Thioredoxin Reductase 1 (TrxR1) (AID 488772).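 Also: NADPH fluorescence in the first read after selenite addition and not the 8 min delta; series mostly up to about 57 µM; a drop in NADPH fluorescence below the no-compound background marks a TrxR1 substrate.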 The gist of the method:
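Quantitative HTS in Tris-HCl buffer at pH 7.5 with EDTA and Tween-20, using rat TrxR1, 400 uM NADPH and 400 uM selenite (final). A fall in initial NADPH fluorescence relative to background marked substrate behaviour.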
In general terms: qHTS replaces the single test concentration by a dilution series.

The target is the same in experiment [5]. Kind of experiment: qHTS Assay for Inhibitors of Mammalian Selenoprotein Thioredoxin Reductase 1 (TrxR1) (AID 488773). Also: nearly all actives have a fitted effect of over 40% in size. Also: potency is read from the fitted curve at half-maximal effect. As to conditions: Potency: inhibition. A digest of the protocol: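 Steps: enzyme (90 nM) plus NADPH (400 uM final), 5 min at ~22 deg C; compound added, 15 min; selenite (400 uM final) added; fluorescence followed for 8 min. Concentration-response curves derived from the normalized delta values.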

The target in experiment [6] is Flap endonuclease 1 (Homo sapiens) (UniProt P39748). Kind of experiment: qHTS Validation Assay for the Inhibitors of Human Flap endonuclease 1 (FEN1) (AID 488816). Also: potency is read from the fitted curve at half-maximal effect. A digest of the protocol:
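FEN1, dispensed as a 10 nM reagent, was preincubated with pin-transferred compounds for 15 min at room temperature before substrate was added (50 nM final). Plates were read at 0 and 15 min, and a four-parameter Hill equation was fitted to the concentration-response data.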

For experiment [7], the target named is M-phase phosphoprotein 8 (Homo sapiens) (UniProt Q99549). Kind of experiment: qHTS Validation Assay for Inhibitors for MPP8 Chromodomain Interactions with Methylated Histone Tails (AID 488949). Also: nearly all actives have a fitted effect of over 55% in size. Also: potency is read from the fitted curve at half-maximal effect. A digest of the protocol: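 MPP8 (50 nM) was preincubated with biotinylated H3(1-18)K9me3 peptide (50 nM) in PBS pH 7.4, 0.01% Tween-20 for 30 min at room temperature, then with compounds for 30 min; binding was detected by AlphaScreen.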
M-phase phosphoprotein 8 (Homo sapiens), sequence (Q99549 whole entry, looked up): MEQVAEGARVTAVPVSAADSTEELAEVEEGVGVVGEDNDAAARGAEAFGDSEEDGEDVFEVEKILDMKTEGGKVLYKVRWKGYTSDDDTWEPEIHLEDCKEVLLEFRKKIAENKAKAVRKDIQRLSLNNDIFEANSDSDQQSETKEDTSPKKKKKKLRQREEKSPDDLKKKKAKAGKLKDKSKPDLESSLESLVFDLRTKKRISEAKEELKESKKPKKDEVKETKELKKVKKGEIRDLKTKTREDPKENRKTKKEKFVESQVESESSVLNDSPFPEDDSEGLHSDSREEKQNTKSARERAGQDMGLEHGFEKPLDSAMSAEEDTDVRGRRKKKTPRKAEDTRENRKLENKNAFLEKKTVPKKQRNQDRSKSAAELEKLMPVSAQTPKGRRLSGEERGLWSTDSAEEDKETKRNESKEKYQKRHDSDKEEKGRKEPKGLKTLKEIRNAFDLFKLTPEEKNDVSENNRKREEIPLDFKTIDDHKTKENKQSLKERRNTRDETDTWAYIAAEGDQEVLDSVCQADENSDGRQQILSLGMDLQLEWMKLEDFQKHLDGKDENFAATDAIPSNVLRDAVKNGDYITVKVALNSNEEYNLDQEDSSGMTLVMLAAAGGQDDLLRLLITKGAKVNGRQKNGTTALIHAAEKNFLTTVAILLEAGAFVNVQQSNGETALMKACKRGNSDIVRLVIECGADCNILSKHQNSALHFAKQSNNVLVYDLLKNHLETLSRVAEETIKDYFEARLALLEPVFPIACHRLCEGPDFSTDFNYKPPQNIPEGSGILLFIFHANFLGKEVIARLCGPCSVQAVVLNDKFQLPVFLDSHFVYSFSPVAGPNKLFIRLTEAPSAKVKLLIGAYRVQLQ

For experiment [8], the target named is Chromobox protein homolog 1 (Homo sapiens) (UniProt P83916). Kind of experiment: qHTS Validation Assay for Inhibitors of HP1-beta Chromodomain Interactions with Methylated Histone Tails (AID 488953). Also: nearly all actives have a fitted effect of over 50% in size. Also: potency is read from the fitted curve at half-maximal effect. The gist of the method: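 HP1-beta (50 nM) was preincubated 30 min at room temperature with biotinylated H3(1-18)K9me3 peptide (50 nM) in PBS pH 7.4, 0.01% Tween-20, then with compounds 30 min. AlphaScreen signal was read after streptavidin donor/nickel chelate acceptor beads (10 ug/mL final).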
Chromobox protein homolog 1 (Homo sapiens), sequence (P83916 whole entry, looked up): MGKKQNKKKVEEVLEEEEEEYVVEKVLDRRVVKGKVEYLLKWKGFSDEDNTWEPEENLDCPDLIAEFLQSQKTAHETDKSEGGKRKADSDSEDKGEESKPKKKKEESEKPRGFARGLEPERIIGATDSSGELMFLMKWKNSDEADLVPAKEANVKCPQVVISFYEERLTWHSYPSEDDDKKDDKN

Experiment [9] addresses Methanococcus maripaludis chaperonin (MmCpn) (UniProt Q6LX38). Kind of experiment: High-Throughput Screening for Modulators of Cytosolic Chaperonin Activity: MmCpn Primary Screen (AID 488978).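 Also: 50 nM MmCpn enzyme hydrolysing 30 µM ATP at 37 °C.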 A digest of the protocol:
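MmCpn (50 nM final) was preincubated with compound 5 min at RT, then 30 uM ATP (final) was added and the reaction ran 10 min at 37C. ADP produced was detected by Transcreener HTRF (ex 320 nm; em 590/665 nm).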

Experiment [10] addresses ATP-dependent 6-phosphofructokinase (Trypanosoma brucei brucei) (UniProt O15648). Kind of experiment: qHTS Validation Assay to Find Inhibitors of T. brucei phosphofructokinase (AID 485368). The gist of the method:
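Compounds (up to 57 uM, titration series) were pinned into substrate buffer, then 1.25 nM PFK added; after 45 min at room temperature, ADP product was quantified by ADP-Glo luminescence and concentration-response curves fitted.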

Beta-2 adrenergic receptor (Homo sapiens), sequence (P07550 whole entry, looked up): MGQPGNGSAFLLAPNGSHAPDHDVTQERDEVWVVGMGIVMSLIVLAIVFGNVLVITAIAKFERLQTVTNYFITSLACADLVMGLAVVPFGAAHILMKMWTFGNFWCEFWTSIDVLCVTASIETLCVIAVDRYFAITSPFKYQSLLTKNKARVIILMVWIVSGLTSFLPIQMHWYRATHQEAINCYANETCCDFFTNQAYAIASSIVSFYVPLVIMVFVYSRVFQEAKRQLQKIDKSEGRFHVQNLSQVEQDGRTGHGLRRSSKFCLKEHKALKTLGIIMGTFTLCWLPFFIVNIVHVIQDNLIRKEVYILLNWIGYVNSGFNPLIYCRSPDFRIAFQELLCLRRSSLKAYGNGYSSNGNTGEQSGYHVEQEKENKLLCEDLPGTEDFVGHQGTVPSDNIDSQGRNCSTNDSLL
Flap endonuclease 1 (Homo sapiens), sequence (P39748 whole entry, looked up): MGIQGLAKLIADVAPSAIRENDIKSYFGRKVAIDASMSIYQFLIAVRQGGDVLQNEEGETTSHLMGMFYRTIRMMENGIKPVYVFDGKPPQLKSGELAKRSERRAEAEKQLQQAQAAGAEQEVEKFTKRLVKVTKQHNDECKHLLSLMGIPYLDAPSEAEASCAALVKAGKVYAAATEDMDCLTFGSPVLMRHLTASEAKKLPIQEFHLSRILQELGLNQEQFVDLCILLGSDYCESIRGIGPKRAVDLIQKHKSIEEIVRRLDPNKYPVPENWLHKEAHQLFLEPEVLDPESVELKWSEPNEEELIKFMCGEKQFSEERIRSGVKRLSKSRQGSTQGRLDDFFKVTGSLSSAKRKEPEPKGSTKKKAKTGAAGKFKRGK
Methanococcus maripaludis chaperonin (MmCpn), sequence (Q6LX38 1-543): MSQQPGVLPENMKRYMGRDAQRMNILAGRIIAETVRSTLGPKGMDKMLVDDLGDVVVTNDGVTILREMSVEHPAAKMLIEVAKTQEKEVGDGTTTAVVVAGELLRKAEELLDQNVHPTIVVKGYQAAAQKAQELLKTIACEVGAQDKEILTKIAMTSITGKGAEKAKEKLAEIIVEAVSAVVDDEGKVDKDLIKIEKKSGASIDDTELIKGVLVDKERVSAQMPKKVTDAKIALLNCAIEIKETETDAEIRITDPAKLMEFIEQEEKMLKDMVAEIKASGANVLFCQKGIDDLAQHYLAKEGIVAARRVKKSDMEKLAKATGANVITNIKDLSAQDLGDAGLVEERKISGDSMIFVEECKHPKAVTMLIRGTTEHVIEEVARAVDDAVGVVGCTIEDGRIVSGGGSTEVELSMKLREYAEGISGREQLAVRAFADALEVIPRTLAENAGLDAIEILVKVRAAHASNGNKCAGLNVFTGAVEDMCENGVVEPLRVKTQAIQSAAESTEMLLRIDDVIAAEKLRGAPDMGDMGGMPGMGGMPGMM
Thioredoxin reductase 1, cytoplasmic (Rattus norvegicus), sequence (O89049 whole entry, looked up): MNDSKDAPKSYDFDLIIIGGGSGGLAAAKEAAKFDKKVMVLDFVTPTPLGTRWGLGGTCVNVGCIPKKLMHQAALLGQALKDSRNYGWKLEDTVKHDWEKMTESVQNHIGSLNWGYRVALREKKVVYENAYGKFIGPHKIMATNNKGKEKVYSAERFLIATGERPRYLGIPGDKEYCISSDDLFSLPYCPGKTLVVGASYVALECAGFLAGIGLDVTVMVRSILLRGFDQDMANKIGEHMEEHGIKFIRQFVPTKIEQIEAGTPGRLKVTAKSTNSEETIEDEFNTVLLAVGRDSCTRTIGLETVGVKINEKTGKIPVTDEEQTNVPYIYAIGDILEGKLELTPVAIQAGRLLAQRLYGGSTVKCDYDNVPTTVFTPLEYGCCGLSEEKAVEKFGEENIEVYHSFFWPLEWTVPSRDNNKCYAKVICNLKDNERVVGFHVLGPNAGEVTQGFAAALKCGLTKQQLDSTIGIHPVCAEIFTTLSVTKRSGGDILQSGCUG
ATP-dependent 6-phosphofructokinase (Trypanosoma brucei brucei), sequence (O15648 whole entry, looked up): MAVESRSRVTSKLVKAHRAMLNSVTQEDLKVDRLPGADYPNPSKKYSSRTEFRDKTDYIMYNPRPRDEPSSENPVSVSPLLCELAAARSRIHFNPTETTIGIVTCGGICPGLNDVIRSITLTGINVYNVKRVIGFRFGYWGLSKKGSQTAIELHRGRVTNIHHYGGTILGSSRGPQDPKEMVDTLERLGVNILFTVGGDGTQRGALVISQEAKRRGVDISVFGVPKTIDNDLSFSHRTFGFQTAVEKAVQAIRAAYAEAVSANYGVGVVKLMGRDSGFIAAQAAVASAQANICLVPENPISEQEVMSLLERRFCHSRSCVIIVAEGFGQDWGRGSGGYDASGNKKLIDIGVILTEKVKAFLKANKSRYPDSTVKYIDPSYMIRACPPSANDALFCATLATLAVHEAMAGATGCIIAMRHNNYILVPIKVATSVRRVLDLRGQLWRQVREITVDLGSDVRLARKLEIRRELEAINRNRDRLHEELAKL

For the molecule `O=C(O)c1cc(=O)cc(C(=O)O)[nH]1`, the molecule was classed as inactive in [1], in experiment [4] and in experiment [9]. In addition, the Potency result in experiment [2], in experiment [3], in [5], in [6], in [7] and in experiment [8] was “inactive” each time.

Regarding `Cc1nc(N=Nc2ccc(S(=O)(=O)O)cc2S(=O)(=O)O)c(COP(=O)(O)O)c(C=O)c1O`, the result in experiment [1], in [4] and in experiment [9] was inactive. Further, the Potency result in [2], in [3], in experiment [5], in experiment [6], in [7] and in experiment [8] was “inactive” in each case.

Take `NC(Cc1cccc(-c2ccccc2CP(=O)(O)O)c1)C(=O)O` (stereo not drawn): the outcome in experiment [1], in experiment [4] and in experiment [9] was inactive. The Potency result in [2], in experiment [3], in experiment [5], in experiment [6], in [7] and in [8] was “inactive” in each case.

For the molecule `CCCCCCC/C=C\CCCCCCCCC(=O)O`, the call in [1], in [4] and in experiment [9] was inactive. Also, the Potency result in experiment [2], in [3], in [5], in experiment [6], in [7] and in [8] was “inactive” in each case.

On to `[N-]=[N+]=Nc1ccc(C(=O)CSC[C@H](NC(=O)CC[C@H](N)C(=O)O)C(=O)NCC(=O)O)cc1`, for which the molecule was called inactive in [1], in experiment [4] and in experiment [9]. The Potency result in [2], in [3], in experiment [5] and in [6] was “inactive” in each case. Further, the Potency in [7] is 35.5 µM (active) and inactive; in [8], 39.8 µM (active).

Turning to `NCCCCN`, the outcome in experiment [1], in experiment [4] and in experiment [9] was inactive. Further, the Potency entry in experiment [2], in [3], in experiment [5], in [6], in experiment [7] and in experiment [8] was “inactive” throughout.

As for `CC(=O)O[C@H]1CC2(C)[C@@H](C[C@@H](O)[C@H]3[C@@]4(C)CC[C@@H](O)[C@@H](C)[C@@H]4CC[C@@]32C)C1=C(CCC=C(C)C)C(=O)O` (stereo partly drawn), the molecule was classed as inactive in experiment [1], in experiment [4] and in experiment [9]. Moreover, the Potency entry in experiment [2], in experiment [3], in experiment [5], in [6], in experiment [7] and in [8] was “inactive” in each case.

On to `CN(C)CCCc1cc(C(=O)Nc2ccc(-c3ccncc3)cc2)ccc1O`, for which the call in [1], in experiment [4] and in experiment [9] was inactive. Moreover, the Potency result in [10], in experiment [5] and in [7] was “inactive” in each case.

Regarding `CC(N)(Cc1ccc(O)c(O)c1)C(=O)O` (stereo not drawn), the result in experiment [1] and in experiment [4] was inactive. The Potency result in [2] and in experiment [3] was “inactive” in each case. Also, the Potency in [5] is 2.99 µM (active); in [6], 2.38 µM (active); in [7], 79.4 µM (active) and 2.38 µM (active); in [8], 5.32 µM (active).

In the case of `N[C@@H](Cc1ccc(F)cc1)C(=O)O`, the result in [1], in experiment [4] and in experiment [9] was inactive. The Potency entry in [10], in experiment [7] and in [8] was “inactive” each time.

For `N[C@@H](CS(=O)O)C(=O)O`, the result in [1] and in [4] was inactive. For the same molecule, the Potency result in experiment [2], in [3], in experiment [5], in experiment [6], in experiment [7] and in [8] was “inactive” in each case.

Consider `Cc1cc2c(cc1Cl)N(C(=O)Nc1ccnc3ccccc13)CC2`, for which the molecule was called inactive in [1] and in experiment [4]. Further, the Potency result in [2], in experiment [3], in [5], in experiment [6], in experiment [7] and in [8] was “inactive” in each case.

Take `O=C(O)CCC/C=C\C[C@@H]1[C@@H](/C=C/[C@H](O)C2Cc3ccccc3C2)[C@@H](F)C[C@@H]1O`: the molecule was called inactive in [1], in experiment [4] and in experiment [9]. The Potency result in experiment [10], in [5] and in experiment [7] was “inactive” throughout.

Consider `COc1ccc(-c2cc3ncc(C)n3c(Nc3ncccc3C(N)=O)n2)cc1OC`, for which the molecule was called inactive in experiment [1], in [4] and in [9]. The Potency result in experiment [10], in experiment [6], in [7] and in experiment [8] was “inactive” in each case.

As for `CCCn1c(=O)c2c(ncn2C)n(CCC)c1=O`, the molecule was called inactive in experiment [1], in experiment [4] and in experiment [9]. For the same molecule, the Potency entry in experiment [2], in experiment [3], in [5], in experiment [6], in experiment [7] and in experiment [8] was “inactive” each time.

For `NCCCNCCCCNCCCN`, the molecule was classed as inactive in [1] and in [4]. In addition, the Potency result in experiment [2], in experiment [3], in experiment [5], in [6], in [7] and in experiment [8] was “inactive” each time.

Regarding `CC(C)C[C@H](NC(=O)C1OC1C(=O)O)C(=O)NCCCCN=C(N)N` (stereo partly drawn), the molecule was classed as inactive in experiment [1], in experiment [4] and in experiment [9]. Further, the Potency in experiment [2] was 2.33 µM (active); in experiment [3], 5.86 µM (active); in experiment [8] it was 0.006 µM (active). Further, the Potency result in [5], in experiment [6] and in [7] was “inactive” each time.

`Nc1ccc(N2C(=O)c3ccccc3C2=O)c(Cl)c1`: the result in experiment [1], in experiment [4] and in [9] was inactive. For the same molecule, the Potency result in [2], in [3], in experiment [5], in experiment [6], in experiment [7] and in experiment [8] was “inactive” throughout.

Regarding `Cn1c(=O)c2[nH]c(C3CCCC3)nc2n(C)c1=O`, the call in [1] and in experiment [4] was inactive. The Potency entry in experiment [2], in experiment [3], in experiment [5], in experiment [6], in experiment [7] and in [8] was “inactive” each time.

For `O=c1[nH]ccc2c(O)cccc12`, the call in experiment [1], in [4] and in [9] was inactive. The Potency result in experiment [2], in experiment [3], in experiment [5], in experiment [6], in [7] and in experiment [8] was “inactive” each time.

`O=c1ccn([C@@H]2O[C@H](COP(=O)(O)OP(=O)(O)O)[C@@H](O)[C@H]2O)c(=O)[nH]1`: the result in [1], in experiment [4] and in experiment [9] was inactive. Also, the Potency entry in [2], in experiment [3], in experiment [5], in [6], in experiment [7] and in [8] was “inactive” throughout.

`C=CCNc1ncnc2ccc(Br)cc12`: the molecule was called inactive in [1], in experiment [4] and in experiment [9]. The Potency result in [10], in experiment [6], in experiment [7] and in [8] was “inactive” in each case.

As for `O=C(c1ccc2c(c1)OCCO2)N1CCCCC1`, the call in experiment [1], in experiment [4] and in experiment [9] was inactive. In addition, the Potency result in experiment [2], in [3], in experiment [5], in experiment [6], in experiment [7] and in experiment [8] was “inactive” throughout.

As to `C=CCN1CCc2c(cc(O)c(O)c2Br)[C@@H](c2ccccc2)C1`, the molecule was called inactive in experiment [1], in [4] and in experiment [9]. In addition, the Potency result in [2], in [5], in [6] and in [7] was “inactive” in each case. Also, the Potency in experiment [3] was 1.85 µM (active); in experiment [8], 44.7 µM (active).
